Results on 13 compounds are retold here after PubChem BioAssay (NCATS).

The target of assay [1] is Lysosomal acid glucosylceramidase (Homo sapiens) (UniProt P04062). Put plainly: Glucocerebrosidase-p2 (AID 348; in the data active means potency below about 10 µM; further: potency means the concentration at half of the fitted maximal effect). Conditions: purified GBA, blue fluorogenic substrate, 40 min. Summed up: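 Compounds titrated from 0.6 nM upwards against 0.2 nM enzyme in pH 5.9 citric acid/KH2PO4, taurocholate, tween-20; blue fluorogenic substrate 80 uM, 40 min room temperature, stopped and read Ex 365/Em 440 for AC50.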
Sequence of Lysosomal acid glucosylceramidase (Homo sapiens) (P04062 whole entry, looked up): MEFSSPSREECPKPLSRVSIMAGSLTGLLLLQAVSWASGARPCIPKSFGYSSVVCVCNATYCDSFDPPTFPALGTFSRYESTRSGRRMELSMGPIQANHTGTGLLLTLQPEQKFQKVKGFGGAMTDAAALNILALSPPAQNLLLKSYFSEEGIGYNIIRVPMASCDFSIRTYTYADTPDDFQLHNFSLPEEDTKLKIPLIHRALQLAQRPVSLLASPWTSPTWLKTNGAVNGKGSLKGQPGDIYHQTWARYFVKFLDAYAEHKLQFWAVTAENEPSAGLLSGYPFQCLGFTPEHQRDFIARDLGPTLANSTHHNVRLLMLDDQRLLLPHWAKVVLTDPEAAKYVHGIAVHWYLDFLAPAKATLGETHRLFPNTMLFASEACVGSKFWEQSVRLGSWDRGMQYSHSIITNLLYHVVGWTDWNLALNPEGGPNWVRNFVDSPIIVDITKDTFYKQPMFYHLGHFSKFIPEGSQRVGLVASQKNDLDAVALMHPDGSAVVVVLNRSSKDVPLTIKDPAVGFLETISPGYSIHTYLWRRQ

A short description of assay [2]: AP1 Signaling Pathway (AID 357). Further: on the % scale 0 is the no-effect control and ±100 the full control effect. As to conditions: ME-180 AP-1-bla reporter, EGF-induced, beta-lactamase ratio, 5 h; at 7.69 µM (top of the series) unless noted. In outline:
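ME-180 cells with beta-lactamase reporter under AP-1 response element, stimulated with EC50 EGF; compounds tested in titration series, 5 h at 37 °C. CCF4 substrate added 2.5 h at room temperature; 460/530 nm emission ratio gave %activity and AC50.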

Assay [3] can be described thus: NFAT Signaling Pathway (AID 444).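 Further: carbachol stimulus at about its EC50 of 1 µM final; on the % scale 0 is the no-effect control and ±100 the full control effect.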 As to conditions: Jurkat NFAT-bla M1, carbachol, beta-lactamase ratio, 5 h; at 7.69 µM (top of the series) unless noted. In outline: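 Jurkat cells carrying an NFAT-driven β-lactamase reporter and co-transfected muscarinic M1 receptor were treated with compound plus carbachol (1 uM final, an EC50 level) for 5 h at 37 °C. CCF4 loading followed for 1 h at RT; 460/530 nm ratio gave %activity.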

The nature of assay [4]: Stat Signaling Pathway (AID 446).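 Further: ME-180 cervical cancer cells given 40 pM IL-6 alongside compound; SIE-controlled beta-lactamase reporter measured as 460/530 nm FRET emission ratio; on the % scale 0 is the no-effect control and ±100 the full control effect.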 Conditions: ME-180 SIE beta-lactamase reporter, IL-6 stimulated, 5 h; at 7.69 µM (top of the series) unless noted. In outline:
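IL-6/STAT signaling read in ME-180 cells via an SIE beta-lactamase reporter. Stimulus was 40 pM IL-6 (its AC50) for 5 hrs, so both activation and inhibition register.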

The target in assay [5] is Glucocorticoid receptor (Homo sapiens) (UniProt P04150). Briefly: GR-GFP Redistribution (AID 450;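 active means compounds whose dose series gives a full or clear partial fitted curve of increased nuclear translocation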; further: potency means the concentration at half of the fitted maximal effect). As to conditions: U2OS GR-GFP nuclear translocation, laser cytometry, 2 h.
Sequence of Glucocorticoid receptor (Homo sapiens) (P04150 whole entry, looked up): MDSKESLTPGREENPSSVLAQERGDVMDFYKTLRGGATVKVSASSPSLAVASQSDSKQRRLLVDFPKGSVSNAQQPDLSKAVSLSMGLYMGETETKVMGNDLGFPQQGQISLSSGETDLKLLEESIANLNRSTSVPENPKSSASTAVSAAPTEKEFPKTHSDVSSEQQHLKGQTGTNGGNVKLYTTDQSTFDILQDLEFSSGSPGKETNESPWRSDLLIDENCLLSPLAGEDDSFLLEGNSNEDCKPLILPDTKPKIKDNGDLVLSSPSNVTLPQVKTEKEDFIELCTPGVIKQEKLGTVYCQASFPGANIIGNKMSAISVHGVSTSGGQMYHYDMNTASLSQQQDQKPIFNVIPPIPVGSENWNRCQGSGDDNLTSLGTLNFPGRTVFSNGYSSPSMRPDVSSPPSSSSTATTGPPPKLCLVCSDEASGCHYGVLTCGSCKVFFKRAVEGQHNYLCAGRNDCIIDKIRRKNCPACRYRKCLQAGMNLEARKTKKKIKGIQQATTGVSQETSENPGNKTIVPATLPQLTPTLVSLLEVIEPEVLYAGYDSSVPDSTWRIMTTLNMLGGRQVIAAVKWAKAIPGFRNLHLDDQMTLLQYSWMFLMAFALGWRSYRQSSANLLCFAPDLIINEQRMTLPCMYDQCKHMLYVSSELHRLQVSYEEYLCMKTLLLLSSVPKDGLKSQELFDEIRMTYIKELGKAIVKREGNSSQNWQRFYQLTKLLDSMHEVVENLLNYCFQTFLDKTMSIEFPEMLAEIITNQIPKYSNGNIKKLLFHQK
For assay [6] the target is unchanged. Briefly: GR-EFC Redistribution (AID 451; calls by dose curve; further: potency means the concentration at half of the fitted maximal effect). Conditions: CHO-K1 GR-EFC translocation, beta-gal luminescence, 2 h. In outline:
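CHO-K1 cells stably expressing nuclear-localized β-gal enzyme acceptor and GR fused C-terminally to the enzyme donor fragment; ligand-driven nuclear translocation restores β-gal by complementation. Compounds titrated up to 46 uM final, 2 h at 37 °C; luminescence read.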

Assay [7] concerns the target Mitogen-activated protein kinase 10 (Mus musculus) (UniProt Q61831). Briefly: JNK3 AlphaScreen Assay (AID 530).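 Further: kinase came from lysate of stimulated human HepG2 cells; signal reports phosphorylation of biotinylated GST-cJun 1-79 at Ser73 with 10 µM ATP; on the % scale 0 is the no-effect control and ±100 the full control effect.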 Conditions: JNK3 lysate, c-Jun phosphorylation; series mostly up to 11.4 µM. In outline: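 Inhibitors reduce antibody binding to phosphorylated biotin-cJun, lowering AlphaScreen luminescence. Lysates from HepG2 cells pre-activated by IL-1beta plus TNF-alpha supplied JNK3; compounds were titrated.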

Assay [8] has as its target 3',5'-cyclic-AMP phosphodiesterase 4B (Homo sapiens) (UniProt Q07343). Briefly: qHTS Assay for Inhibitors of PDE-IV (AID 607; active means well fitted activation curve with a large enough effect in the main read-out, with a control signal flat, not every such curve was filed as active; further: % of control where 0% means no effect). As to conditions: HEK293 ACTOne CNG channel cells, membrane potential fluorescence; series mostly up to 22.9 µM. Summed up:
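Live HEK293 cells with a modified cyclic nucleotide-gated (CNG) channel report intracellular cAMP via membrane-potential dye fluorescence (ex 535/em 590 nm). Endogenous PDE-IV was targeted. Compounds were tested at up to 22.9 uM final; RO 20-1724 100 uM served as control.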

For assay [9], the target named is Cytochrome P450 2C19 (Homo sapiens) (UniProt P33261). Briefly: qHTS Assay for Inhibitors and Substrates of Cytochrome P450 2C19 (AID 899; active means well fitted curve in the direction sought with a large enough effect; an effect the other way counts as inactive or inconclusive; further: nearly all actives have a fitted effect of over 60% in size; further: potency means the concentration at half of the fitted maximal effect). As to conditions: recombinant CYP2C19, luciferin-H EGE luminescence; series mostly up to 11.4 µM. In outline:
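NADPH-dependent conversion of Luciferin-H EGE (10uM, at KM) by 5nM enzyme in 50mM KPO4, 60 min at 37C following 10 min compound preincubation. Stopped with luciferin detection buffer; luminescence read after 20 min.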

Assay [10] in a line: qHTS Assay for Identification of Small Molecule Agonists for Hypoxia Response Element Signaling Pathway (AID 914; active means well fitted activation curve with a large enough effect in the signal ratio, with a control signal flat, not every such curve was filed as active; the % refers to the signal ratio; further: % of control where 0% means no effect). Conditions: ME-180 (cervical carcinoma) HRE-bla reporter, beta-lactamase ratio, CoCl2, 17 h; activation: active compounds read high. Summed up: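 In Opti-MEM containing 0.5% dialyzed FBS and 10 mM HEPES, ME-180 HRE-bla cells received a compound titration and EC50 CoCl2. They were incubated 17 hours, then CCF4-loaded 2.5 hours at room temperature before ratio reading.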

Assay [11] addresses Cytochrome P450 2D6 (Homo sapiens) (UniProt P10635). Put plainly: qHTS Assay for Inhibitors and Substrates of Cytochrome P450 2D6 (AID 891; active means well fitted curve in the direction sought with a large enough effect; an effect the other way counts as inactive or inconclusive; further: nearly all actives have a fitted effect of over 60% in size; further: potency means the concentration at half of the fitted maximal effect). Conditions: recombinant CYP2D6, luciferin-ME EGE luminescence; series mostly up to 11.4 µM. Summed up:
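Human CYP2D6 (5 nM) with 30 uM Luciferin-ME EGE (at Km) in 100 mM KPO4, compound preincubated 10 min, then NADPH regeneration system for 60 min at room temperature. Luciferin read by luminescence; normalized to 1.43 uM quinidine.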

Assay [12] addresses Cytochrome P450 3A4 (Homo sapiens) (UniProt P08684). Briefly: qHTS Assay for Activators of Cytochrome P450 3A4 (AID 885; active means well fitted curve in the direction sought with a large enough effect; an effect the other way counts as inactive or inconclusive; further: nearly all actives have a fitted effect of over 65% in size). Conditions: recombinant CYP3A4, Luciferin-PPXE luminescence, 60 min; series mostly up to 11.4 µM. In outline:
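Quantitative HTS format: compounds preincubated with 20nM human CYP3A4 and Luciferin-PPXE substrate at KM, reaction started by NADPH regeneration, stopped after 60 min, luciferase luminescence read 20 min later.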

Assay [13] can be described thus: Confirmation and Secondary Assay for Modulators of Hemoglobin Beta Chain Splicing at IVS2 654 locus (AID 910; active means well fitted curve in the direction sought with a large enough effect; an effect the other way counts as inactive or inconclusive;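 further: per-well total GFP intensity by laser scanning cytometry after 2-day treatment; % of control where 0% means no effect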). As to conditions: HeLa EGFP-654 splicing reporter, GFP fluorescence, 48 h; series mostly up to 38.3 µM. Summed up: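 HeLa cells stably carrying EGFP interrupted by mutant beta-globin IVS2-654 intron (CMV-driven) were treated with compound for 2 days at 37C; corrected splicing was scored as total peak GFP intensity per well (488 nm excitation, 500-520 nm emission).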

A short description of assay [14]: Confirmation and Secondary Assay for Modulators of Hemoglobin Beta Chain Splicing at IVS2 705 locus (AID 930; active means well fitted curve in the direction sought with a large enough effect; an effect the other way counts as inactive or inconclusive;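 further: HeLa cells stably expressing the EGFP-705 splicing reporter; GFP fluorescence per well restored by corrected splicing of the IVS2-705 intron in EGFP; % of control where 0% means no effect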). As to conditions: HeLa EGFP-705 splicing reporter, GFP fluorescence, 48 h; series mostly up to 38.3 µM. Summed up:
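Per-well GFP, captured at 1 x 8 µm resolution with 488 nm excitation, served as the read-out for HeLa EGFP-705 cells incubated 2 days with test compound versus DMSO.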

A number with no mark means an inactive call. Results filed as inconclusive are left out. Active and inactive are the calls of the source. Unless noted, the call rests on the fitted dose curve; in most records, active means well fitted curve in either direction with a large enough effect (not every such curve was filed as active); inconclusive means small, poorly fitted or top-dose-only effect, or another doubt; inactive means flat fitted curve, though single readings scatter.

Sequence of Cytochrome P450 2C19 (Homo sapiens) (P33261 whole entry, looked up): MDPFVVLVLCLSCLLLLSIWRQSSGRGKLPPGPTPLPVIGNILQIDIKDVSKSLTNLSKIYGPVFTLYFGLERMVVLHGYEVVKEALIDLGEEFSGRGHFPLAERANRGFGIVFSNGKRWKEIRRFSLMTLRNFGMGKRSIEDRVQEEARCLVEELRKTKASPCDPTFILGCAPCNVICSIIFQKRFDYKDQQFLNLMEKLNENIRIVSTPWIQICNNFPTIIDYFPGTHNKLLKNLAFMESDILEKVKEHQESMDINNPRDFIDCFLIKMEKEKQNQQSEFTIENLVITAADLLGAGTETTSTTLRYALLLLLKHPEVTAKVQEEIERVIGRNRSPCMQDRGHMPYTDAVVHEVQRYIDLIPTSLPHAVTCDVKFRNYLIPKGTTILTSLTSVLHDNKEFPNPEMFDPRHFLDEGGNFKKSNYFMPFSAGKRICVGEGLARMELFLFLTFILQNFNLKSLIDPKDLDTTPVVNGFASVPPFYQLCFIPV
Sequence of Cytochrome P450 2D6 (Homo sapiens) (P10635 whole entry, looked up): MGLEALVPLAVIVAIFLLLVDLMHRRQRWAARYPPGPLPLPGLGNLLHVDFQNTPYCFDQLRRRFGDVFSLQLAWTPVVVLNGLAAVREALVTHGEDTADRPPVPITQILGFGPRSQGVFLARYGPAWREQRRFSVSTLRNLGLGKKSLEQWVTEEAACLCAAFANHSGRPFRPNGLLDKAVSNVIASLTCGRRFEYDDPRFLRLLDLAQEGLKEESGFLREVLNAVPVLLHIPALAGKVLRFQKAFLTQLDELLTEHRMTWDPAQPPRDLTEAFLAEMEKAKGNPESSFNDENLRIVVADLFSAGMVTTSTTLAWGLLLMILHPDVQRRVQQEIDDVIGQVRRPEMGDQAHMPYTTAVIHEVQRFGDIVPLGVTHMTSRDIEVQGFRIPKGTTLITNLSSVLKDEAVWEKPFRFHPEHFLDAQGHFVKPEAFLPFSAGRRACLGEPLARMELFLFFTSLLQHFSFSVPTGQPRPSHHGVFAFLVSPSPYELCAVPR
Sequence of 3',5'-cyclic-AMP phosphodiesterase 4B (Homo sapiens) (Q07343 whole entry, looked up): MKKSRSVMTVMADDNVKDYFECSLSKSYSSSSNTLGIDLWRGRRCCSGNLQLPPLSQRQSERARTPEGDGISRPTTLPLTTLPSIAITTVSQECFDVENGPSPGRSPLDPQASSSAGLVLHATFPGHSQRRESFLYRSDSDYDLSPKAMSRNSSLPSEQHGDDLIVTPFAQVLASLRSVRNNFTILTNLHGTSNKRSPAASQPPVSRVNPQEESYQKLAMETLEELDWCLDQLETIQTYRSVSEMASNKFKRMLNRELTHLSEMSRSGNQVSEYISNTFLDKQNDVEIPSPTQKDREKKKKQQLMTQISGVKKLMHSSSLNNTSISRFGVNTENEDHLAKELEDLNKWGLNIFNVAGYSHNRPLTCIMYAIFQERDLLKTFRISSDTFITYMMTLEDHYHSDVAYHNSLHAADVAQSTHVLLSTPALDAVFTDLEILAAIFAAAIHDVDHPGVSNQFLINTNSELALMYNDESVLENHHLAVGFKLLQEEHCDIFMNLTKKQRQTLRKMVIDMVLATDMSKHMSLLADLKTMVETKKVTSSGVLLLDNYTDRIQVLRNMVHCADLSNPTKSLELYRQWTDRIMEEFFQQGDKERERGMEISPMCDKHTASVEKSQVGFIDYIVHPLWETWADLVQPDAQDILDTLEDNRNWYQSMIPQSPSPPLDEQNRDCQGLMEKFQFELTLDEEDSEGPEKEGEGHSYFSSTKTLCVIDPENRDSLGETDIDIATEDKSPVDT
Sequence of Cytochrome P450 3A4 (Homo sapiens) (P08684 whole entry, looked up): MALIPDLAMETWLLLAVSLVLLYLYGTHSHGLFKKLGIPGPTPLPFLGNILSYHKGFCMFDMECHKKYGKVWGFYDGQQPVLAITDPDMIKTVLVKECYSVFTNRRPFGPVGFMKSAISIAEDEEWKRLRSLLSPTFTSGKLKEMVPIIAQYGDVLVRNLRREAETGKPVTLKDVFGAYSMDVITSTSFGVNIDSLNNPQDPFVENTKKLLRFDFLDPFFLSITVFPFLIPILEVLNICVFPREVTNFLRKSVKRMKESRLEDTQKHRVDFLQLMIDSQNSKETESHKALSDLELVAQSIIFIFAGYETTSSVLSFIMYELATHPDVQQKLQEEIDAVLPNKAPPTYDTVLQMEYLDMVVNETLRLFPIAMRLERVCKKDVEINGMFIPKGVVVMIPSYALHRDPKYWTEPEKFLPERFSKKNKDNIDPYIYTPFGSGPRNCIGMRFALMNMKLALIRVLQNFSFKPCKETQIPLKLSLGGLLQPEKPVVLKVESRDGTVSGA

On to `N#Cc1c(NC(=O)CCC(=O)O)ccc2ccccc12`, for which the Potency in assay [1] was over 11.4 µM; in assay [5] it was over 46 µM; in [6], over 9.22 µM. The activity change, negative = inhibition in assay [2] was -3.75%; in assay [3], 18.9%. Besides, the activity, negative = inhibition in assay [4] is 4.61%. For the same compound, the Potency result in assay [7], in [8] and in assay [9] was “inactive” in each case. The activation in assay [10] is 3.84%.

Consider `Clc1ccc(CSC2=NCCN2)cc1Cl`, for which the Potency is over 11.4 µM in [1], over 46 µM in [5], over 9.22 µM in [6] and 3.16 µM (active) in [11]. Besides, the activity change, negative = inhibition in [2] is -9.06%; in assay [3] it was -19.4%. Besides, in assay [4], the activity, negative = inhibition is -8%. Also, the Potency result in assay [7] and in assay [8] was “inactive” in each case.

Consider `O=C(CON1C(=O)c2ccccc2C1=O)c1ccccc1`, for which the Potency in assay [1] is over 11.4 µM; in assay [5], over 46 µM; in assay [6] it was over 9.22 µM. In addition, the results for the activity change, negative = inhibition in [2] and in assay [3] were -3.99% and 4.1%, respectively. Moreover, the activity, negative = inhibition in assay [4] is 1.01%. Further, the Potency result in [7] and in [8] was “inactive” in each case. Besides, the activation in assay [10] was -13.1%.

Regarding `CC(C)[C@](N)(C(=O)O)c1ccccc1`, the Potency in assay [1] is over 11.4 µM; in assay [5], over 46 µM; in [6], over 9.22 µM. In addition, the results for the activity change, negative = inhibition in [2] and in [3] were -9.87% and 5.98%, respectively. Also, the activity, negative = inhibition in [4] was 29.8%. Further, the Potency result in assay [7], in [8] and in assay [11] was “inactive” in each case.

In the case of `O=C(O)CC[C@@H](C(=O)O)N1C(=O)[C@@H]2[C@@H]3CC[C@H](C3)[C@@H]2C1=O`, the Potency in [1] is over 11.4 µM; in assay [5], over 46 µM; in [6], over 9.22 µM. In addition, the values for the activity change, negative = inhibition in assay [2] and in [3] were 11.4% and 3.45%, respectively. Besides, in assay [4], the activity, negative = inhibition was -17%. The Potency entry in assay [7], in assay [8] and in assay [9] was “inactive” in each case.

On to `CC(=O)[C@H](C(=N)C#N)C(=O)Nc1ccccc1`, for which the Potency in assay [1] is over 11.4 µM; in [5], over 46 µM; in assay [6], over 9.22 µM. Further, the activity change, negative = inhibition was -0.768% in assay [2] and -3.12% in [3]. Also, the activity, negative = inhibition in [4] is 13.1%. For the same compound, the Potency result in assay [7], in assay [8] and in [9] was “inactive” in each case.

`Cn1c(=O)c(CCc2ccccc2)nc2cnc(N3CCNCC3)nc21`: the Potency in [1] was over 11.4 µM; in assay [5], over 9.22 µM; in [6], over 46 µM. For the same compound, the activity change, negative = inhibition is -6.16% in assay [2] and 8.46% in assay [3]. The activity, negative = inhibition in [4] is 11.7%. In addition, the Potency entry in [7], in assay [8] and in [12] was “inactive” throughout.

`c1cncc(CNCc2cccnc2)c1`: the values for the Potency in [1], in [5] and in [6] were over 11.4 µM, over 46 µM and over 9.22 µM, respectively. In addition, the figures for the activity change, negative = inhibition in [2] and in [3] were -1.94% and 2.26%, respectively. The activity, negative = inhibition in [4] was 12.4%. The Potency entry in assay [7], in [8] and in [11] was “inactive” throughout.

`CN(C)c1ncnc2c1ncn2CCn1cnc2c(N(C)C)ncnc21`: the Potency in [1] is over 11.4 µM; in [5] it was over 46 µM; in assay [6] it was over 9.22 µM. For the same compound, the activity change, negative = inhibition in [2] and in assay [3] was 7.13% each time. Also, the activity, negative = inhibition in [4] was 11.6%. The Potency entry in assay [7], in assay [8] and in assay [11] was “inactive” each time.

On to `CC(C)=C[C@H]1[C@@H](C(=O)Oc2ccccc2C(C)C)C1(C)C`, for which the Potency was over 11.4 µM in [1], over 46 µM in assay [5], over 9.22 µM in assay [6] and 1.26 µM (active) in assay [9]. For the same compound, the activity change, negative = inhibition is 9.15% in [2] and 3.56% in [3]. The activity, negative = inhibition in assay [4] is 6.13%. The Potency result in assay [7] and in assay [8] was “inactive” each time.

`c1ccc(-c2nnn(CCN3CCCCC3)n2)cc1`: the Potency in assay [1] was over 11.4 µM; in assay [5], over 46 µM; in [6], over 9.22 µM; in assay [9], 1.26 µM (active). Also, the activity change, negative = inhibition in [2] is 10.5%; in assay [3] it was -5.15%. Also, the activity, negative = inhibition in assay [4] was 1.18%. For the same compound, the Potency entry in [7] and in assay [8] was “inactive” in each case. In addition, the activation in assay [10] was -4.81%.

Take `C[C@H](C(=O)c1ccncc1)c1ccccn1`: the Potency is over 11.4 µM in assay [1], over 46 µM in assay [5] and over 9.22 µM in [6]. The results for the activity change, negative = inhibition in [2] and in [3] were 0.391% and -8.81%, respectively. The activity, negative = inhibition in [4] was 8.11%. In addition, the Potency entry in [7], in assay [8] and in [12] was “inactive” in each case.

`Cc1cccc(CNc2nc(-c3ccc(C(=O)N(C)C)cc3)nc3ccccc23)c1`: the Potency is over 11.4 µM in assay [1], over 46 µM in assay [5] and over 46 µM in assay [6]. For the same compound, the results for the activity change, negative = inhibition in assay [2] and in [3] were -29.6% and 25.2%, respectively. The activity, negative = inhibition in assay [4] was -18.6%. Further, the Potency entry in assay [7] is “inactive”. Moreover, the outcome in assay [13] and in assay [14] was inactive.
